From ChEMBL document CHEMBL4296182, “CO-ADD screening of NIH NCI Diversity Set V” come the findings set out here.

For part of these data: Results with a measured potency or affinity are listed apart.

One test has as its system Staphylococcus aureus. Kind of test: Antibacterial activity against Staphylococcus aureus MRSA ATCC 43300 (CO-ADD:GP_020); MIC in CAMBH media using NBS plates, by Resazurin F(560/590). The following applies: Concentration 20 uM, ASSAY_TEST Inhibition of Bacterial Growth, detection method Resazurin, Fluorescence (ex560/em590), MEDIA CAMHB, plate type 384well, CORNING #3640, time 18 hr. Type of test: functional. (Alamar Blue is a resazurin reagent that responds to reducing activity.)

In another test the test system is Acinetobacter baumannii. Kind of test: Antibacterial activity against Acinetobacter baumannii ATCC 19606 (CO-ADD:GN_034); MIC in CAMBH media using NBS plates, by Resazurin F(560/590). As to conditions: Concentration 20 uM, ASSAY_TEST Inhibition of Bacterial Growth, detection method Resazurin, Fluorescence (ex560/em590), MEDIA CAMHB, plate type 384well, CORNING #3640, time 18 hr. In kind it is functional.

Another test relates to Escherichia coli. Kind of test: Antibacterial activity against Escherichia coli ATCC 25922 (CO-ADD:GN_001); MIC in CAMBH media using NBS plates, by Resazurin F(560/590). Type of test: functional. The following applies: Concentration 20 uM, ASSAY_TEST Inhibition of Bacterial Growth, detection method Resazurin, Fluorescence (ex560/em590), MEDIA CAMHB, plate type 384well, CORNING #3640, time 18 hr.

The next test has as its system Klebsiella pneumoniae. As to conditions: Concentration 20 uM; ASSAY_TEST Inhibition of Bacterial Growth; detection method Absorption (OD600); MEDIA CAMHB; plate type 384well; NBS; CORNING #3640; time 18 hr.
Another test deals with Candida albicans. As to conditions: 20 µM.
In a further test the test system is Cryptococcus neoformans. As to conditions: Concentration 20 uM; ASSAY_TEST Inhibition of Fungal Growth; detection method Resazurin; Absorption (OD600-OD570); plate type 384well; NBS; CORNING #3640.

The Inhibition is the change of the read-out against control, counted positive when it falls. Take `CCOC(=O)Nc1ccc2nc(Sc3ccc(Cl)cc3)sc2c1`: the Inhibition is 12.84% in the test on Staphylococcus aureus; 1.81% with Acinetobacter baumannii; -1.5% in the test on Escherichia coli; 17.17% in the test with Klebsiella pneumoniae; 10.2% in the test on Candida albicans; -3.93% in the test on Cryptococcus neoformans.
With `OCc1nc2nc(Cl)c(Cl)[nH]c-2n1`, the Inhibition in the test with Staphylococcus aureus is -3.73%; in the test with Acinetobacter baumannii it was 14.74%; with Escherichia coli, -8.33%; in the test on Klebsiella pneumoniae, 8.57%; in the test on Candida albicans it was 1.75%; in the test with Cryptococcus neoformans, -8.15%.
As for `CCOC(=O)N1CCc2cc(OC)c(OC)c3c2c1cc1cc(OC)c(OC)cc13`, the Inhibition in the test on Staphylococcus aureus is -2.61%; with Acinetobacter baumannii, -15.62%; in the test on Escherichia coli, 19.24%; in the test with Klebsiella pneumoniae, 9.85%; in the test on Candida albicans, 5.76%; in the test with Cryptococcus neoformans it was -3.38%.
As for `OCC(O)C1OCOC(C(O)CO)C1O` (stereo not given), the Inhibition was 14.61% in the test on Staphylococcus aureus; -8.42% in the test on Acinetobacter baumannii; 9.4% in the test on Escherichia coli; 8.21% with Klebsiella pneumoniae; 0.45% in the test on Candida albicans; -5.49% with Cryptococcus neoformans.
Turning to `CC1=CC2C(C(O)CC3(C)C2CC(C)C32OCOC23COCO3)C2(C)C/C(=C/O)C(=O)C=C12` (stereo not given), the Inhibition with Staphylococcus aureus is 18.36%; with Acinetobacter baumannii, -11.09%; in the test with Escherichia coli, 9.35%; with Klebsiella pneumoniae it was 4.64%; with Candida albicans it was 15.1%; with Cryptococcus neoformans it was -16.69%.
Regarding `CCOC(=O)/C=C/c1nc(O)c(C)c(C(=O)OCC)n1`, the Inhibition in the test with Staphylococcus aureus is -2.98%; with Acinetobacter baumannii it was -11.68%; in the test on Escherichia coli, 5.55%; in the test on Klebsiella pneumoniae it was 4.47%; in the test with Candida albicans it was 0.35%; with Cryptococcus neoformans, -10.31%.
As to `Cc1nc2nc(C(F)(F)F)[nH]c2nc1C`, the Inhibition in the test on Staphylococcus aureus is 10.93%; in the test with Acinetobacter baumannii, 9.55%; in the test with Escherichia coli it was -5.58%; in the test with Klebsiella pneumoniae, 7.77%; with Candida albicans, 3.03%; in the test with Cryptococcus neoformans, -5.2%.
Turning to `Cn1ncc2c(NCc3ccccc3)ncnc21`, the Inhibition with Staphylococcus aureus is 5.23%; in the test with Acinetobacter baumannii, -15.8%; in the test on Escherichia coli it was 13.47%; in the test on Klebsiella pneumoniae it was 1.24%; with Candida albicans, -0.05%; in the test on Cryptococcus neoformans it was -9.92%.
As to `Oc1ccc(Nc2ccnc3cc(Cl)ccc23)cc1`, the Inhibition is -0.21% in the test with Staphylococcus aureus; 16.04% with Acinetobacter baumannii; -4.01% in the test on Escherichia coli; 17.31% in the test on Klebsiella pneumoniae; 0.86% in the test on Candida albicans; -3.23% in the test with Cryptococcus neoformans.
As to `COC(=O)C1=C(C(=O)OC)[C@@H]2CCC[C@H]1[C@H]1[C@@H]2N=NN1c1ccccc1`, the Inhibition was 22.18% in the test on Staphylococcus aureus; -12.99% in the test with Acinetobacter baumannii; 6.51% in the test on Escherichia coli; 9.18% in the test with Klebsiella pneumoniae; 2.48% in the test with Candida albicans; 8.73% in the test on Cryptococcus neoformans.
`c1ccc(-c2nnc3oc(-c4cccs4)nn23)cc1`: the Inhibition in the test on Staphylococcus aureus is -2.52%; with Acinetobacter baumannii it was -16.04%; in the test with Escherichia coli, 4.88%; in the test with Klebsiella pneumoniae, 16.29%; with Candida albicans, 19.4%; in the test on Cryptococcus neoformans, 28.69%.
In the case of `O=C(O)c1cccc2c1C(=O)c1cccc3snc-2c13`, the Inhibition was 11.24% with Staphylococcus aureus; 8.28% in the test with Acinetobacter baumannii; -4.32% in the test with Escherichia coli; 2.89% in the test on Klebsiella pneumoniae; 21.9% with Candida albicans; -0.5% in the test on Cryptococcus neoformans.
With `O=[N+]([O-])c1nc[nH]c1/C=C\c1ccccc1`, the Inhibition with Staphylococcus aureus is 6.19%; in the test with Acinetobacter baumannii, -12.82%; in the test with Escherichia coli it was 5.35%; in the test with Klebsiella pneumoniae, 8.67%; in the test on Candida albicans it was 3.47%; in the test with Cryptococcus neoformans it was 10.56%.
As for `CC(=O)NCC(O)c1ccc([N+](=O)[O-])cc1` (stereo not given), the Inhibition is 9.36% with Staphylococcus aureus; -9% in the test on Acinetobacter baumannii; 7.49% with Escherichia coli; 22.16% in the test on Klebsiella pneumoniae; 1.24% in the test with Candida albicans; 2.12% with Cryptococcus neoformans.
Regarding `CC12CCC(C1)C(C)(C)C2OC(=O)c1ccccc1C(=O)O` (stereo not given), the Inhibition is 7.81% with Staphylococcus aureus; -7.81% with Acinetobacter baumannii; -3.09% in the test on Escherichia coli; 22.55% with Klebsiella pneumoniae; 4.22% with Candida albicans; -18.67% with Cryptococcus neoformans.
`Cl/N=C1/C=CC=C/C1=N/Cl`: the Inhibition in the test with Staphylococcus aureus is -18.23%; with Acinetobacter baumannii it was -7.09%; with Escherichia coli, 4.05%; in the test on Klebsiella pneumoniae, -1.59%; in the test on Candida albicans, -1.15%; in the test on Cryptococcus neoformans, -1.81%.
Turning to `Cc1cccc(C)c1NC(=O)Nc1ccc(S(N)(=O)=O)cc1`, the Inhibition in the test with Staphylococcus aureus was -3.68%; in the test with Acinetobacter baumannii, 5.47%; with Escherichia coli, 8.39%; with Klebsiella pneumoniae, 5.63%; in the test with Candida albicans, 0.87%; with Cryptococcus neoformans, -12.09%.
Turning to `O=C(O)c1ccc(O)c(O)c1` [PROTOCATECHUIC ACID], the Inhibition in the test with Staphylococcus aureus is 11.87%; in the test with Acinetobacter baumannii, -8.73%; in the test on Escherichia coli it was 11.18%; with Klebsiella pneumoniae, 17.43%; in the test on Candida albicans it was -0.18%; with Cryptococcus neoformans, -4.26%.
As for `Cn1c(N)c(/N=N/c2ccc(S(N)(=O)=O)cc2)c(=O)n(C)c1=O`, the Inhibition is 19.52% in the test with Staphylococcus aureus; 4.45% in the test on Acinetobacter baumannii; 15.26% in the test on Escherichia coli; 20.82% with Klebsiella pneumoniae; 2.91% in the test with Candida albicans; -0.3% with Cryptococcus neoformans.
Regarding `Cc1cnc2cc(Cl)ccc2c1SCC(=O)O`, the Inhibition is 2.5% in the test with Staphylococcus aureus; 10.23% in the test with Acinetobacter baumannii; 1.72% with Escherichia coli; 11.14% in the test on Klebsiella pneumoniae; 11.6% in the test on Candida albicans; -9.96% with Cryptococcus neoformans.
